# Results: PubChem BioAssay (NCATS)
# A number with no mark means an inactive call. Results filed as inconclusive are left out. Activity calls are given as the source filed them. Unless noted, calls come from the whole dose curve; as a rule, active = well fitted curve in the direction sought with a large enough effect; inconclusive = small, poorly fitted or top-dose-only effect, or another doubt; inactive = no such curve, though single readings can be large; an effect the other way counts as inactive or inconclusive.
# Columns and labels:
# [1] = target: Lysosomal acid glucosylceramidase (Homo sapiens) (UniProt P04062); experiment: Glucocerebrosidase-p2 (AID 348; in the data active = potency below about 10 µM; note: potency is the fitted concentration of half-maximal effect); conditions: purified GBA, blue fluorogenic substrate, 40 min
# Outline: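 Compounds titrated from 0.6 nM upwards against 0.2 nM enzyme in pH 5.9 citric acid/KH2PO4, taurocholate, tween-20; blue fluorogenic substrate 80 uM, 40 min room temperature, stopped and read Ex 365/Em 440 for AC50.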
# [2] = AP1 Signaling Pathway (AID 357; active = well fitted curve in either direction with a large enough effect, not every such curve was filed as active; note: % is set by controls: 0 for no effect and ±100 for the full control effect); conditions: ME-180 AP-1-bla reporter, EGF-induced, beta-lactamase ratio, 5 h; at 7.69 µM (top of the series) unless noted
# Outline: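 AP-1-bla ME-180 cells with beta-lactamase reporter under AP-1 response element, stimulated with EC50 EGF; compounds titrated, 5 hours at 37 degrees Celsius. CCF4 read at 460/530 nm ratio; positive and negative modulators judged by AC50.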
# [3] = target: Cytochrome P450 1A2 (Homo sapiens) (UniProt P05177); experiment: p450-cyp1a2 (AID 410; calls by dose curve; note: potency is the fitted concentration of half-maximal effect); conditions: recombinant CYP1A2, luciferin-ME demethylation, luminescence; series mostly up to 57 µM
# Outline: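 Inhibition was calculated relative to 57 uM furafylline (full inhibition). The reaction used human CYP1A2 at 20nM with Luciferin-ME at its Km, 100uM, driven by an NADPH-regenerating system for 60 min at room temperature.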
# [4] = NFAT Signaling Pathway (AID 444; active = well fitted curve in either direction with a large enough effect, not every such curve was filed as active;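 note: carbachol stimulus at about its EC50 of 1 µM final; % is set by controls: 0 for no effect and ±100 for the full control effect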); conditions: Jurkat NFAT-bla M1, carbachol, beta-lactamase ratio, 5 h; at 7.69 µM (top of the series) unless noted
# Outline: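 Jurkat cells carrying an NFAT-driven β-lactamase reporter and co-transfected muscarinic M1 receptor were treated with compound plus carbachol (1 uM final, an EC50 level) for 5 h at 37 °C. CCF4 loading followed for 1 h at RT; 460/530 nm ratio gave %activity.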
# [5] = Stat Signaling Pathway (AID 446; active = well fitted curve in either direction with a large enough effect, not every such curve was filed as active;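 note: ME-180 cervical cancer cells given 40 pM IL-6 alongside compound; SIE-controlled beta-lactamase reporter measured as 460/530 nm FRET emission ratio; % is set by controls: 0 for no effect and ±100 for the full control effect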); conditions: ME-180 SIE beta-lactamase reporter, IL-6 stimulated, 5 h; at 7.69 µM (top of the series) unless noted
# Outline: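 ME-180 SIE-bla cells; overnight plating; cpd + IL-6 40 pM, 5 h, 37 C; LiveBLAzer 2.5 h RT; 460/530 nm emission ratio. Normalized to 300 pM IL-6 and 125 nM JAK inhibitor controls.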
# [6] = target: Glucocorticoid receptor (Homo sapiens) (UniProt P04150); experiment: GR-GFP Redistribution (AID 450;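 active = compounds whose dose series gives a full or clear partial fitted curve of increased nuclear translocation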; note: potency is the fitted concentration of half-maximal effect); conditions: U2OS GR-GFP nuclear translocation, laser cytometry, 2 h
# [7] = target: Glucocorticoid receptor (Homo sapiens) (UniProt P04150); experiment: GR-EFC Redistribution (AID 451; calls by dose curve; note: potency is the fitted concentration of half-maximal effect); conditions: CHO-K1 GR-EFC translocation, beta-gal luminescence, 2 h
# Outline: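 CHO-K1 cells stably expressing nuclear-localized β-gal enzyme acceptor and GR fused C-terminally to the enzyme donor fragment; ligand-driven nuclear translocation restores β-gal by complementation. Compounds titrated up to 46 uM final, 2 h at 37 °C; luminescence read.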
# [8] = target: Mitogen-activated protein kinase 10 (Mus musculus) (UniProt Q61831); experiment: JNK3 AlphaScreen Assay (AID 530; active = well fitted curve in either direction with a large enough effect, not every such curve was filed as active;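 note: kinase came from lysate of stimulated human HepG2 cells; signal reports phosphorylation of biotinylated GST-cJun 1-79 at Ser73 with 10 µM ATP; % is set by controls: 0 for no effect and ±100 for the full control effect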); conditions: JNK3 lysate, c-Jun phosphorylation; series mostly up to 57.1 µM
# Outline: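 JNK3 came from HepG2 lysates pre-activated with IL-1beta and TNF-alpha and phosphorylated biotinylated GST-cJun (1-79) at 10 uM ATP, pH 7.6, room temperature. Compounds were titrated. AlphaScreen signal used anti-phospho-cJun (Ser73) antibody.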
# [9] = target: 3',5'-cyclic-AMP phosphodiesterase 4B (Homo sapiens) (UniProt Q07343); experiment: qHTS Assay for Inhibitors of PDE-IV (AID 607; active = well fitted activation curve with a large enough effect in the main read-out, with a control signal flat, not every such curve was filed as active; note: % of control where 0% means no effect); conditions: HEK293 ACTOne CNG channel cells, membrane potential fluorescence; series mostly up to 22.9 µM
# Outline: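 ACTOne HEK293 cells carry a modified cAMP-gated CNG channel and express endogenous PDE4; plated 1000 cells/well, compounds up to 22.9 uM final. Membrane-potential dye fluorescence (ex 535/em 590) was read; parental cells received 10 uM forskolin + 100 uM RO 20-1724.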
# [10] = target: Cytochrome P450 3A4 (Homo sapiens) (UniProt P08684); experiment: qHTS Assay for Activators of Cytochrome P450 3A4 (AID 885); conditions: recombinant CYP3A4, Luciferin-PPXE luminescence, 60 min; series mostly up to 57.1 µM; note: nearly all actives have a fitted effect of over 65% in size
# Outline: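 20nM CYP3A4 + 25uM Luciferin-PPXE (=KM), 200mM KPO4; cpd 10 min RT; NADPH regen, 60 min RT; stop w/ detection buffer, 20 min; luminescence. Normalized to 57 uM ketoconazole.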
# [11] = target: Dual specificity protein kinase CLK4 (Homo sapiens) (UniProt Q9HAZ1); experiment: qHTS Assay for Inhibitors of CDC-like Kinase 4 (Kinase-Glo Assay) (AID 1770); conditions: recombinant Clk4, Kinase-Glo ATP depletion luminescence; series mostly up to 66.7 µM; note: nearly all actives have a fitted effect of over 65% in size; note: potency is the fitted concentration of half-maximal effect
# Outline: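 Inhibition was judged from remaining ATP, measured by Ultra-Glo luciferase bioluminescence after Clk4 (25 nM) had acted on RS peptide at 1 uM ATP for 4.5 hours, room temperature.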
# [12] = target: Dual specificity protein kinase CLK4 (Homo sapiens) (UniProt Q9HAZ1); experiment: qHTS Assay for Inhibitors of CDC-like Kinase 4 (ADP-Glo Assay) (AID 1771); conditions: recombinant CLK4, ADP-Glo luminescence; series mostly up to 80 µM; note: nearly all actives have a fitted effect of over 70% in size; note: potency is the fitted concentration of half-maximal effect
# Outline: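 Kinase reaction: Clk4 at 25 nM, RS repeat peptide substrate at 100 uM, ATP at 1 uM, 1 hr, room temperature. Product ADP detected as luciferase signal via ADP-Glo.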
# [13] = target: Dual specificity protein kinase CLK4 (Homo sapiens) (UniProt Q9HAZ1); experiment: qHTS Assay for Inhibitors of CDC-like Kinase 4 (ADP-FP Assay) (AID 1795); conditions: Transcreener ADP fluorescence polarization; series mostly up to 50 µM; note: nearly all actives have a fitted effect of over 60% in size; note: potency is the fitted concentration of half-maximal effect
# Outline: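 Inhibition of ADP formation by 6.25 nM Clk4 is measured using 1 uM ATP and 100 uM RS repeat peptide over one hour. Produced ADP displaces a fluorescent tracer from antibody, lowering polarization.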
# [14] = target: Ubiquitin carboxyl-terminal hydrolase 1 (Homo sapiens) (UniProt O94782); experiment: Inhibitors of USP1/UAF1: Pilot qHTS (AID 504865); conditions: purified USP1/UAF1, Ub-rhodamine cleavage fluorescence; series mostly up to 54.9 µM;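 note: rhodamine fluorescence freed from ubiquitin-rhodamine substrate followed over time; top concentration of the series differs between compounds; % is set by controls: 0 for no effect and ±100 for the full control effect; nearly all actives have a fitted effect of over 35% in size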
# Outline: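 Kinetic fluorescence assay: 1nM USP1/UAF1, 15 min compound preincubation, then 150nM Ub-Rho; 480/540 nm.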
# [15] = Primary qHTS for small molecule stabilizers of the endoplasmic reticulum resident proteome: Secreted ER Calcium Modulated Protein (SERCaMP) assay (AID 1508630); conditions: SH-SY5Y GLuc-SERCaMP (Gaussia luciferase released on ER calcium loss) secretion, thapsigargin, luminescence; series mostly up to 38.4 µM; note: % is set by controls: 0 for no effect and ±100 for the full control effect
# Outline: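 GLuc-SERCaMP-expressing SH-SY5Y cells, pretreated 16 h with compound, are challenged with thapsigargin to empty ER calcium stores; after 4 h, coelenterazine is added directly to the medium and luminescence is imaged.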
# [16] = target: Cytochrome P450 3A4 (Homo sapiens) (UniProt P08684); experiment: qHTS Assay for Inhibitors and Substrates of Cytochrome P450 3A4 (AID 884); conditions: recombinant CYP3A4, Luciferin-PPXE luminescence; series mostly up to 57.1 µM; note: potency is the fitted concentration of half-maximal effect; nearly all actives have a fitted effect of over 50% in size
# Outline: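 20 nM human CYP3A4 with 25 uM Luciferin-PPXE (at KM) in 200 mM KPO4, preincubated 10 min with compound; NADPH regeneration started a 60 min RT reaction. Luciferin detected by luminescence, normalized to 57 uM ketoconazole as full inhibition.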
# [17] = qHTS Assay for Identification of Small Molecule Agonists for Hypoxia Response Element Signaling Pathway (AID 914; active = well fitted activation curve with a large enough effect in the signal ratio, with a control signal flat, not every such curve was filed as active; the % refers to the signal ratio; note: % of control where 0% means no effect); conditions: ME-180 (cervical carcinoma) HRE-bla reporter, beta-lactamase ratio, CoCl2, 17 h; activation: hits give high values
# Outline: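 HRE-bla ME-180 assay for agonist-like enhancement of an EC50 CoCl2 stimulus: 17 h at 37 degrees Celsius, CCF4 for 2.5 h, ratiometric 460/530 nm signal converted to %Activity and fitted to AC50.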
# [18] = target: Cytochrome P450 2C19 (Homo sapiens) (UniProt P33261); experiment: qHTS Assay for Inhibitors and Substrates of Cytochrome P450 2C19 (AID 899); conditions: recombinant CYP2C19, luciferin-H EGE luminescence; series mostly up to 57.1 µM; note: potency is the fitted concentration of half-maximal effect; nearly all actives have a fitted effect of over 60% in size
# Outline: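 In 50mM KPO4, the reaction held 5nM enzyme and KM-level (10uM) Luciferin-H EGE; it ran 60 min at 37C after NADPH regeneration and a 10 min compound preincubation. Luminescence values were scaled to 57uM ketoconazole as complete inhibition.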
# Cytochrome P450 3A4 (Homo sapiens), sequence (P08684 whole entry, looked up): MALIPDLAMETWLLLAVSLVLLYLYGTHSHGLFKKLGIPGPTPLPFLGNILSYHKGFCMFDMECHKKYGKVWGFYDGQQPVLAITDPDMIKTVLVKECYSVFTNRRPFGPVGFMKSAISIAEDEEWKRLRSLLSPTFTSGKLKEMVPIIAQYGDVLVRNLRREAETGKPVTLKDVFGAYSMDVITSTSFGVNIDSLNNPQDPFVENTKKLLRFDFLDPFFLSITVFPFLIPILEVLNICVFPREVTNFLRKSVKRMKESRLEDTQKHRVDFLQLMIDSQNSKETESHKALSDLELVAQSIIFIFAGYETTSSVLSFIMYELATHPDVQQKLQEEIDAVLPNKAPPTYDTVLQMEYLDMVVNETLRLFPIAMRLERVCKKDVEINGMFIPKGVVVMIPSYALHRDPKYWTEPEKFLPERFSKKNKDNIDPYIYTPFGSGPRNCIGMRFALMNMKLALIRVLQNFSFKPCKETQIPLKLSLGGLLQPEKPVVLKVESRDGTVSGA
# Cytochrome P450 1A2 (Homo sapiens), sequence (P05177 whole entry, looked up): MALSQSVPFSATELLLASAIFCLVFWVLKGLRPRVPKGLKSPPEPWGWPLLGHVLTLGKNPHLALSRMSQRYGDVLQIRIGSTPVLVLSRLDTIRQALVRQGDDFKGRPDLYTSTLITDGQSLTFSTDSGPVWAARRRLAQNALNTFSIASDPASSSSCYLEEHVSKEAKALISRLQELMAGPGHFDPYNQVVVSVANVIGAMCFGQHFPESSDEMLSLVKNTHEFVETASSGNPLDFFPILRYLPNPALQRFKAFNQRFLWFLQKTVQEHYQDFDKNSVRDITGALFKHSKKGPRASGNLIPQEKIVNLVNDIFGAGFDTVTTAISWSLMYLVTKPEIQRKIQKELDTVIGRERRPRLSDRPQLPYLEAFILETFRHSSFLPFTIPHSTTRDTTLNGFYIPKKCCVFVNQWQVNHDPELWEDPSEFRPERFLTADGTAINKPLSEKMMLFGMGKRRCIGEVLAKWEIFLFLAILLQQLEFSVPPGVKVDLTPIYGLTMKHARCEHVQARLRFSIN
# Dual specificity protein kinase CLK4 (Homo sapiens), sequence (Q9HAZ1 whole entry, looked up): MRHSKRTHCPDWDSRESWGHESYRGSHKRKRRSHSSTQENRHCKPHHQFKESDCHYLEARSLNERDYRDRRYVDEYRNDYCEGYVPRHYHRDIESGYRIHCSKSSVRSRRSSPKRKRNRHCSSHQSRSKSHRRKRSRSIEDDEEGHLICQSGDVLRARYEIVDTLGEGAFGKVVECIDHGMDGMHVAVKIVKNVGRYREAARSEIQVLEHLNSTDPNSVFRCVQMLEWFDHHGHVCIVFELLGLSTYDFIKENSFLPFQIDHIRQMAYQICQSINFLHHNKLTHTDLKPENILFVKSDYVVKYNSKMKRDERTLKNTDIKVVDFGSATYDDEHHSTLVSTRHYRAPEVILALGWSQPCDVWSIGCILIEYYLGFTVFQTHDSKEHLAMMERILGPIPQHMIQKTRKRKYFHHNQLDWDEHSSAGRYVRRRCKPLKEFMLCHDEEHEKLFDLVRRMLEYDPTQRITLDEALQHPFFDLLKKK
# Lysosomal acid glucosylceramidase (Homo sapiens), sequence (P04062 whole entry, looked up): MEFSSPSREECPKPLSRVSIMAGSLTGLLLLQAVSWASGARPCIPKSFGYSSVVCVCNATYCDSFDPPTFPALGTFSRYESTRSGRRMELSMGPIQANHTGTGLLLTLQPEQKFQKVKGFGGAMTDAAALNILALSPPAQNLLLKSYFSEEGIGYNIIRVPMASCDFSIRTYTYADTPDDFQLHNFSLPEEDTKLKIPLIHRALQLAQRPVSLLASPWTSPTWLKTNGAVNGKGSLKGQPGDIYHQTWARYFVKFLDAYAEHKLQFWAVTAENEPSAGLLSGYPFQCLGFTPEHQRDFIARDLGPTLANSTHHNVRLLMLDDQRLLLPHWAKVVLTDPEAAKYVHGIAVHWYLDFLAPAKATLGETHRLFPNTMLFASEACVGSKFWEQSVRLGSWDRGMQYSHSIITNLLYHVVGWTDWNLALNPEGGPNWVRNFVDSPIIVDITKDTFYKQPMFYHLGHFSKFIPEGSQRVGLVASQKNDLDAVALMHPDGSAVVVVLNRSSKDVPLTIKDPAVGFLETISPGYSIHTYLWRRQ
# Ubiquitin carboxyl-terminal hydrolase 1 (Homo sapiens), sequence (O94782 whole entry, looked up): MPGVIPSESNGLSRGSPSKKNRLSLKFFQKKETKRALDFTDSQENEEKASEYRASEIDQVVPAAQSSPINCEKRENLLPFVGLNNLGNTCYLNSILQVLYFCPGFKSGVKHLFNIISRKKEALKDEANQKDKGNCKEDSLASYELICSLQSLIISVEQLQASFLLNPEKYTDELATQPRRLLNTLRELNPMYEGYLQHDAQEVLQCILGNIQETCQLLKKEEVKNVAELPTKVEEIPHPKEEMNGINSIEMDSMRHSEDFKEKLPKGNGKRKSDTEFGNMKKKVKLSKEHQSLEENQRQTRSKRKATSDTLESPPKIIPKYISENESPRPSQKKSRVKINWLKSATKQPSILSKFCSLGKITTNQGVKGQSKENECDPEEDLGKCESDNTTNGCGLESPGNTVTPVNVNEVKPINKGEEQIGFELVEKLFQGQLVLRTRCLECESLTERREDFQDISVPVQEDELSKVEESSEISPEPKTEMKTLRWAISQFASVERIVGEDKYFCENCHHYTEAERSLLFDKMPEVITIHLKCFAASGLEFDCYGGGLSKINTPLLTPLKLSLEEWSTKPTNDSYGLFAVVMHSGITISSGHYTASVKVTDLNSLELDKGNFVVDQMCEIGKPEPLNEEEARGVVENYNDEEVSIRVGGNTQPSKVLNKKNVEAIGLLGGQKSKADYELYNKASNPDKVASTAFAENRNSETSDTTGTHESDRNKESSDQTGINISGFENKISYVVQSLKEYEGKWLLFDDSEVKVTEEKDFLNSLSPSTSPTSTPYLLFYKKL
# Glucocorticoid receptor (Homo sapiens), sequence (P04150 whole entry, looked up, the tested form may be a part): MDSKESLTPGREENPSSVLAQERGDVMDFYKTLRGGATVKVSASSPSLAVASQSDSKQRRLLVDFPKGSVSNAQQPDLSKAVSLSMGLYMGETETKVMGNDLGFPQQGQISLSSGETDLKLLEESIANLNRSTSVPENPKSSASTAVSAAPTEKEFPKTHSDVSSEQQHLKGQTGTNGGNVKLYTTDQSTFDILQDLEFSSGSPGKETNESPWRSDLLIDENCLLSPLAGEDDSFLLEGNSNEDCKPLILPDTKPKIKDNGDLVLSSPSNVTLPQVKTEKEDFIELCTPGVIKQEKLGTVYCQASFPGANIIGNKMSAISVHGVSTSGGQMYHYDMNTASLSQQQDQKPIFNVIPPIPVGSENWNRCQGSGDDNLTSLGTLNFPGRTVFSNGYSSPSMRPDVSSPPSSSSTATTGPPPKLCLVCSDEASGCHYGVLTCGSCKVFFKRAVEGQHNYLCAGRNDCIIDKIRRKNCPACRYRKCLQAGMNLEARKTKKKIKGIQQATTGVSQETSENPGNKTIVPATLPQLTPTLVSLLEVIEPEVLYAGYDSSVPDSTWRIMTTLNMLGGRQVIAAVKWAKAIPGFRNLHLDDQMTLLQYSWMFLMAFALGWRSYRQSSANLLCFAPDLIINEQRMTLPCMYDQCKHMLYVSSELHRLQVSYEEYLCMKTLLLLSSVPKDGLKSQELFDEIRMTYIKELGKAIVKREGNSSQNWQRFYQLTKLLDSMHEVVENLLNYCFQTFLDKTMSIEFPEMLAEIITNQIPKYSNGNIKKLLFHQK
# 3',5'-cyclic-AMP phosphodiesterase 4B (Homo sapiens), sequence (Q07343 whole entry, looked up): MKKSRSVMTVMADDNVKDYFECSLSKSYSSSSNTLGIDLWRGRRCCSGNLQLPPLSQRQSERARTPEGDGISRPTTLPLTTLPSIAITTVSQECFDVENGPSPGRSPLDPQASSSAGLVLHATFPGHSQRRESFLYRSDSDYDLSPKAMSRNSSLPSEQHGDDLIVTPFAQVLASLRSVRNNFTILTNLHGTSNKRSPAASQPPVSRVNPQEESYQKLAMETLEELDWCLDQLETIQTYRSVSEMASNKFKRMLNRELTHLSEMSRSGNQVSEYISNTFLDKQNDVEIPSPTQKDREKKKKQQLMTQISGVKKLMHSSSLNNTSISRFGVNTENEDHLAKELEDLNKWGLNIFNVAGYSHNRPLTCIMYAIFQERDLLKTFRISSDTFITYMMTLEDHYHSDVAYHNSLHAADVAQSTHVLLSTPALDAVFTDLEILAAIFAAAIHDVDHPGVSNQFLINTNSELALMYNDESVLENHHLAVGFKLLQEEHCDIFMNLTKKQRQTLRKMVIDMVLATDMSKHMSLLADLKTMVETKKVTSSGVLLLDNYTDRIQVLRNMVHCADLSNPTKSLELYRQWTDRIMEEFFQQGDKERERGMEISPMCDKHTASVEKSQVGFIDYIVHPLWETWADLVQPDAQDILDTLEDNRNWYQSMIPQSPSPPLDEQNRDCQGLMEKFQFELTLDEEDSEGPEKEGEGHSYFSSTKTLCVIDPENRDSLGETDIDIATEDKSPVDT
# Cytochrome P450 2C19 (Homo sapiens), sequence (P33261 whole entry, looked up): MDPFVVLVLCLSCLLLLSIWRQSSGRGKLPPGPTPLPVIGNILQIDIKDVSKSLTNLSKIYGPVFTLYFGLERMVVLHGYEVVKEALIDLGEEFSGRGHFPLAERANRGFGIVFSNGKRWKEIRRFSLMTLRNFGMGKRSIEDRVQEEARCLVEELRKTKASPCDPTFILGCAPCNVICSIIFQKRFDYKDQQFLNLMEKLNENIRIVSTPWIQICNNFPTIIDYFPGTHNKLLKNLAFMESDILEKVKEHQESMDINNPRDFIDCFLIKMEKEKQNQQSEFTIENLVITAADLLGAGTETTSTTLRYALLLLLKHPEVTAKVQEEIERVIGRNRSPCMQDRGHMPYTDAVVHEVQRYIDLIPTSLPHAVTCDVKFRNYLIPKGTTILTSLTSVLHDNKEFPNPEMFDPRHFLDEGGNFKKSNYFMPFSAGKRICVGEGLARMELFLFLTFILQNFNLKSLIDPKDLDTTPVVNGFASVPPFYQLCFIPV
SMILES,Potency [1],"activity change, negative = inhibition [2] [%]",Potency [3],"activity change, negative = inhibition [4] [%]","activity, negative = inhibition [5] [%]",Potency [6] [µM],Potency [7] [µM],Potency [8],Potency [9],Potency [10],Potency [11],Potency [12],Potency [13],Potency [14],outcome [15],Potency [16],activation [17] [%],Potency [18]
COCCn1c(=O)c(-c2cc(F)cc(F)c2)nc2cncnc21,> 11.4 µM,-5.19,2 µM (active),1.95,-7.77,> 9.22,> 46,inactive,inactive,inactive,inactive,inactive,inactive,inactive,inactive,,,
COc1cccc(Cn2c(=O)c(-c3ccccc3)nc3cnc(OC)nc32)c1,> 11.4 µM,-11.6,15.8 µM (active),-17.4,1.57,> 9.22,> 46,inactive,,inactive,inactive,inactive,inactive,inactive,inactive,7.94 µM (active),,
COc1ccc(-n2c(=O)c(-c3ccccc3)nc3cnc(N4CCOCC4)nc32)cc1,> 11.4 µM,5.32,15.8 µM (active),6.27,6.26,> 9.22,> 46,inactive,inactive,,inactive,inactive,inactive,inactive,inactive,,-1.88,
COc1ccccc1CCn1c(=O)c(-c2cccc(Cl)c2)nc2cncnc21,> 11.4 µM,-3.94,0.316 µM (active),-27.9,-13,> 9.22,> 46,inactive,,inactive,inactive,inactive,inactive,inactive,inactive,6.31 µM (active),,0.251 µM (active)
COc1cccc(Cn2c(=O)cnc3cnc(OCc4ccccc4)nc32)c1,> 11.4 µM,-24.3,12.6 µM (active),-4.5,-13.2,> 9.22,> 46,inactive,,inactive,inactive,inactive,inactive,inactive,inactive,,,
Cc1ccccc1-c1nc(NC2CC2)c2ccccc2n1,1.17 µM (active),17.6,0.501 µM (active),-19.1,-0.286,> 46,> 46,inactive,,inactive,12.6 µM (active),11.2 µM (active),10 µM (active),inactive,inactive,3.98 µM (active),,
